Screens: PubChem, National Center for Advancing Translational Sciences (NCATS)
Many of the other results were omitted from the sample, so hits are more common in it than they were.
Sfp inh = qHTS Assay for Inhibitors of Bacillus subtilis Sfp phosphopantetheinyl transferase (PPTase) | Potency, µM, for the others: largest response in the series, negative = inhibition, actives largely listed as inhibitors | AID 1490, 2009 | 3.5% of 310,000 active | Biochemical Sfp PPTase activity, qHTS | 4'-phosphopantetheinyl transferase ffp (Bacillus subtilis), Q9F4F7;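 note: the enzyme is Sfp with the accession as filed and its product quenches rhodamine fluorescence; 0% = enzyme reaction without inhibitor and -100% = no enzyme wells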
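Reaction rates are the 30-min fluorescence difference (ex 525, em 598 nm) in wells containing 15 nM Sfp, 5 uM rhodamine-CoA and 12.5 uM BHQ-2-YbbR at pH 7.6 with 10 mM MgCl2.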
12-LOX inh = Primary qHTS assay for inhibitors of human arachidonate 12S-lipoxygenase (ALOX12): Round 2. Polyunsaturated fatty acid lipoxygenase ALOX12 (Homo sapiens), P18054. purified 12hLO, xylenol orange hydroperoxide absorbance. Potency, µM (titrated, usually from 108 µM), without a hit: at the highest dose activity change, negative = inhibition, usual class: inhibitors. 1.1% of 580,000 active. AID 1671190, 2021; note: % is set by controls: 0 for no effect and ±100 for the full control effect
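Purified human 12hLO at 150 nM in 25 mM Hepes, 0.01% Triton X-100, pH 7.0, preincubated 15 min at room temperature with compound. Reaction started with 40 uM arachidonic acid, 30 min at room temperature. Hydroperoxide measured by Fe-xylenol orange, 573/405 nm absorbance ratio.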
GRP78 ERSR act = qHTS for Inducers of the Endoplasmic Reticulum Stress Response (ERSR) in Human Glioma: qHTS | 0.02% of 420,000 active | AID 602332, 2012 | Potency, µM, for the others: top-dose activation, hits mostly activators | U87-MG GRP78 promoter luciferase reporter, 16 h; note: series mostly up to about 76 µM; % of control where 0% means no effect; nearly all actives have a fitted effect of over 35% in size
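Stably transfected U87-MG glioma cells carrying a GRP78-based luciferase sensor; 16 h compound incubation. Luminescence end-point read 10 min after Bright-Glo addition at room temperature.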
VDR inhibitor = Inhibitors of the vitamin D receptor (VDR): qHTS; VDR-SRC2-3 peptide fluorescence polarization, 2 h; Potency, µM, without a hit: max response, negative = inhibition, actives largely listed as inhibitors; 0.93% of 400,000 active; note: % is set by controls: 0 for no effect and ±100 for the full control effect
Target sequence (P11473 whole entry, looked up): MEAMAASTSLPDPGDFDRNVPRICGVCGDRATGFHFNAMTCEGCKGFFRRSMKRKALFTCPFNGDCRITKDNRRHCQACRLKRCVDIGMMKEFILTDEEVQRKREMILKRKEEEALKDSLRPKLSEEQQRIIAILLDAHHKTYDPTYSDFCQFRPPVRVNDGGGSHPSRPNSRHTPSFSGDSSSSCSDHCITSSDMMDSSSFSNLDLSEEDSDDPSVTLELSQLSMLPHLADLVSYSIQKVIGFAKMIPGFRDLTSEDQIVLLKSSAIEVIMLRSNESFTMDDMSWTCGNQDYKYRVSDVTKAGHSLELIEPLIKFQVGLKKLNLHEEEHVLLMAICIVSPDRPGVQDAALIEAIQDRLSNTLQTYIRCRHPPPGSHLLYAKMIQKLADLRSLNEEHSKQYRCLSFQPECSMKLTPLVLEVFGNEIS
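Inhibition of the VDR/SRC2-3 peptide interaction is quantified by fluorescence polarization. Compounds (23 nl, pintool) incubate with the reagents for 2 hours at ambient room temperature.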
G9a block = qHTS Assay for Inhibitors of Histone Lysine Methyltransferase G9a; Histone-lysine N-methyltransferase EHMT2 (Homo sapiens), Q96KQ7; Potency, µM (titrated, usually from 102 µM), without a hit: top-dose activity, negative = inhibition, hits mostly inhibitors; 8.8% of 350,000 active; G9a H3K9 monomethylation, AlphaScreen, 2 h; note: % is set by controls: 0 for no effect and ±100 for the full control effect; nearly all actives have a fitted effect of over 75% in size
Target sequence (Q96KQ7 913-1193 limits assumed): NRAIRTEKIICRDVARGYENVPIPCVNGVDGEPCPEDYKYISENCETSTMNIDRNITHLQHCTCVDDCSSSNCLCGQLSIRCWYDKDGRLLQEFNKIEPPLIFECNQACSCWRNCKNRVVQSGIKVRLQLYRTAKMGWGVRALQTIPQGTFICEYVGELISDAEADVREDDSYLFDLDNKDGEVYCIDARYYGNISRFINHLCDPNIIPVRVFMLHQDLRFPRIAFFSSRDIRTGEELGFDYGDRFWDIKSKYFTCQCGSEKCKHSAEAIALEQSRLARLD
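Step 1: enzyme (final 20 nM) with compound, 15 min RT. Step 2: substrate peptide 500 nM and SAM 20 uM, 2 h RT. Step 3: anti-H3K9me1 antibody and AlphaScreen beads, 10 min, then plate read.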
* = called active by the depositor; ? = inconclusive; . = no result shown; ! = a repeat was not active; [ ] = dose if it differs, or a comment. Calls come from the whole dose curve; as a rule, active = well fitted curve in the direction sought with a large enough effect; inconclusive = small, poorly fitted or top-dose-only effect, or another doubt; inactive = no such curve, though single readings can be large; an effect the other way counts as inactive or inconclusive. Potency is the fitted concentration of half-maximal effect.

SMILES | Sfp inh | 12-LOX inh | GRP78 ERSR act | VDR inhibitor | G9a block
CC(=O)OCC(=O)Nc1ccc(N=Nc2ccccc2)cc1 | 12% | -2% | -2% | -3% | -18%[59 µM]
COC(=O)c1cc(C(=O)Nc2cc(C)ccn2)cc([N+](=O)[O-])c1 | -12% | 6% | 0% | 22% | 50µM*
CCC(C)NC(=S)N1CCN(C)CC1 (stereo not drawn) | -18% | ? | -2% | 4% | 40µM*
CCOc1ccccc1OCC(=O)Nc1cccc(S(=O)(=O)NC2=NCCCCC2)c1 | . | 0% | -2% | 22% | 23%[12.7 µM]
O=C1NN(c2ccc(F)cc2)C(=O)/C1=C\c1cnn(-c2ccccc2)c1 | 0% | -19% | . | . | .
CC(/C=N/NC(=O)C1CC1c1ccc(C(C)(C)C)cc1)c1ccccc1 (stereo not drawn) | . | 37% | . | . | .
O=C(Oc1ccc(F)cc1)c1ccc(-c2nc3ccccc3s2)s1 | . | -12% | . | . | .
Cc1nc(-c2ccc(C(C)N3CCCCC3)cc2)c(C#N)cc1C(=O)O (stereo not drawn) | . | 41% | . | . | .
CN(C)c1ccc(-n2cc3c(=O)n(C)c(=O)n(C)c3c2)cc1 | 5% | 0% | -1% | 6% | 45µM*
COc1ccc(/C=C2\SC(=S)N(c3cccnc3)C2=O)cc1 | 1% | -11% | 2% | -3% | -16%[12.7 µM]
Cc1ccccc1NC(=S)N(CCCN1CCCCC1)Cc1ccco1 | 16% | -8% | -1% | -4% | 9%[59 µM]
CC(C(=O)OCC(=O)NC1CCCCC1)N1C(=O)c2ccccc2C1=O (stereo not drawn) | . | -6% | -1% | -12% | .
O=C(CNC(=O)c1ccc(Br)o1)Nc1ccc(N2CCCCCC2)cc1 | . | ? | 2% | -19% | 2.2µM*
O=C(Nc1ccccc1)N1CCCC1c1ccc(Cl)cc1 (stereo not drawn) | . | 7% | . | . | .
COc1ccc2nc3c(c([Si](C)(C)C(C)(C)C)c2c1)Cn1c-3cccc1=O | -23% | . | . | . | .
CCN1CCN(c2cc3c(nn2)Oc2ccccc2N3C)CC1 | 12% | 10% | 0% | 15% | 50µM*
CCC(c1nnnn1Cc1ccccc1)N1CCN(c2ccccc2)CC1 (stereo not drawn) | -5% | 0% | -2% | 11% | -10%[12.7 µM]
NC(=O)c1ccccc1NC(=O)CCc1ccccc1 | 13% | -17% | 5% | 0% | 26%[59 µM]
Cc1cc(C)n(-c2nc3ccccc3nc2N2CCN(S(=O)(=O)c3ccc(C)c(C)c3)CC2)n1 | . | 30% | . | . | .
CC1=C(C(=O)Nc2ccccc2)C(c2ccncc2)C(C#N)=C(SCC(=O)Nc2ccccc2)N1 (stereo not drawn) | 0% | ? | -4% | 2% | 28µM*
Cc1nc(C)c(/C(O)=C/c2nc3ccc([N+](=O)[O-])cc3oc2=O)o1 | 30% | . | . | . | 35µM*
COCCn1cc(C(=S)N2CCCCC2)c2ccccc21 | -1% | 492% | -2% | 9% | -37%
O=C(O)c1cc(NN=Nc2cccc([N+](=O)[O-])c2)cc([N+](=O)[O-])c1 | 11% | -11% | 17% | 7% | ?
Cc1ccc(-c2nc3cccnc3s2)cc1NS(=O)(=O)c1ccc2c(c1)OCCO2 | 19% | 2%[57.4 µM] | 3% | -11% | -7%[59 µM]
NC(=O)c1ccc(NC(=O)C(F)(OC(F)(F)C(F)(F)C(F)(F)F)C(F)(F)F)cc1 (stereo not drawn) | . | 4% | . | . | .
SMILES | Sfp inh | 12-LOX inh | GRP78 ERSR act | VDR inhibitor | G9a block
COc1ccc([N+](=O)[O-])cc1NC(=O)CCS(=O)(=O)c1ccc(Br)cc1 | 12% | -26% | -1% | 2% | 14µM*
Cc1ccccc1-n1c(SCC(=O)N2CCN(c3ccccc3)CC2)nnc1-c1ccncc1 | -9% | -19% | -1% | -7% | 45µM*
COc1cc(CNc2ccc3[nH]c(=O)[nH]c3c2)ccc1OCC(=O)NC(C)(C)C | -19% | -21% | -1% | -6% | ?
COc1cc2c(=O)n(CCCN3CCOCC3)c(=S)[nH]c2c(OC)c1OC | -17% | ? | 5% | 12% | 13µM*
CN(C)c1ccc(NC(=O)CN2CCc3ccccc3C2)cc1 | 11% | -23% | 2% | 5% | 13µM*
COC(=O)c1ccccc1S(=O)(=O)N1CCC(C(=O)NCCc2ccccn2)CC1 | . | 5% | . | . | .
COc1ccc(-c2ccc([C@H]3[C@@H]4C=CCC[C@@]4(C)C(=O)N3Cc3ccccc3)c(F)c2)cc1OC | 20µM* | -8% | -2% | -4% | 48%[12.7 µM]
Cc1ccc(C(=O)N2CCN(c3cc(Cl)ccc3C)CC2)s1 | . | 4% | . | . | .
CCC(=O)NC(Nc1sc2c(c1C(=O)OC)CCC2)C(Cl)(Cl)Cl (stereo not drawn) | 20µM* | -24% | -4% | -18% | 9%[59 µM]
O=C(Nc1ccccc1C(=O)N1CCN(Cc2ccccc2)CC1)c1ccccn1 | -22% | 3% | -6% | -3% | 14µM*
CN(CCNC(=O)c1cccc(N2CCCC2=O)c1)Cc1ccccc1 | 1% | -23% | 1% | 2% | -15%
COc1ccc(C2(c3ccc(OC)cc3)NC(=O)N(CC(=O)Nc3ccc(N4CCOCC4)cc3)C2=O)cc1 | . | ? | -3% | -7% | 40µM*
CCC(=O)N(c1nnc(SCC(=O)NN2C(=O)NC3(CCC(C)CC3)C2=O)s1)C1CC1 (stereo not drawn) | . | 391% | 4% | -2% | 13%[2.33 µM]
COc1ccc(NC(C)=O)cc1NC(=O)CCc1ncc(-c2ccccc2F)o1 | . | 23% | . | . | .
Cc1ccc(CNc2nc(-c3ccco3)nn2S(C)(=O)=O)cc1 | . | -4% | -1% | 4% | -3%[59 µM]
CCCn1cnc2c1CN(S(=O)(=O)c1cccc3c(N(C)C)cccc13)[C@H](C(=O)OC)C2 | . | -21% | . | . | .
Cc1ccc(O)c(NC(=O)c2cc(-c3cccnc3)nc3ccccc23)c1 | . | -22% | . | . | .
COc1ccc(CC(=O)NCc2n[nH]c(=S)n2-c2cccc(Cl)c2)cc1 | 14% | -8% | -3% | 0% | 3.2µM*
CC(C)C(=O)OCC(=O)Nc1ccc(N=Nc2ccccc2)cc1 | -5% | -14% | -2% | -7% | 45µM*
Cc1ccc(-c2noc(-c3cn(CC(=O)NCc4cccs4)c4nc(C)ccc4c3=O)n2)cc1 | . | -1% | . | . | .
O=C(Nc1ccc(CN2CCOCC2)cc1)Nc1ccc2c(c1)OCCO2 | . | -7% | . | . | .
c1ccc(-c2nc(CC3CCNC3)no2)cc1 (stereo not drawn) | . | 71% | . | . | .
O=c1cc(N=Nc2ccc(Cl)cc2)[nH]c(=O)[nH]1 | -27% | -10% | -7% | ? | 45µM*
NS(=O)(=O)c1ccc(NC(=O)CN2CCN(S(=O)(=O)c3cccs3)CC2)cc1 | . | -9% | -1% | -6% | 50µM*
COc1cccc(OCC(O)CN2CCN(c3ncccn3)CC2)c1 (stereo not drawn) | -2% | -25% | -6% | -25% | -5%[59 µM]
O=C(O)c1cc(-c2ccco2)nc2ccc(Br)cc12 | 13µM*! | 16µM*! | -6% | 20µM*! | 3.5µM*
CS(=O)(=O)Nc1cccc(-c2ccc3ncnc(Nc4ccc(F)cc4)c3c2)c1 | 2% | 18µM* | -1% | 3% | .
CC1CCN(C(=S)c2cn(Cc3cccc(F)c3)c3ccccc23)CC1 | -5% | 45µM* | -3% | 2% | -11%[59 µM]
O=C(Nc1ccc(Cl)cc1C(F)(F)F)c1ccccc1F | . | 38% | . | . | .
CO[C@H]1[C@H](NC(=O)Cc2c[nH]c3ccccc23)c2ccccc2C12CCNCC2 | . | 12% | . | . | .
